Compound activity (PubChem BioAssay)
An excerpt weighted towards active compounds, which were near 2.4% of everything screened.
D2 PAM-1: positive allosteric modulators of human D2 dopamine receptor. P14416. DiscoveRx D2 beta-arrestin cells, luminescence, 90 min; 100% = 57 uM dopamine signal. potentiation, % (concentration not given with the values). hit rate 0.23% among 360,000; in the data active = potentiation above about 50%; inconclusive = mostly about 30% to 49%
Target sequence (P14416 whole entry, looked up): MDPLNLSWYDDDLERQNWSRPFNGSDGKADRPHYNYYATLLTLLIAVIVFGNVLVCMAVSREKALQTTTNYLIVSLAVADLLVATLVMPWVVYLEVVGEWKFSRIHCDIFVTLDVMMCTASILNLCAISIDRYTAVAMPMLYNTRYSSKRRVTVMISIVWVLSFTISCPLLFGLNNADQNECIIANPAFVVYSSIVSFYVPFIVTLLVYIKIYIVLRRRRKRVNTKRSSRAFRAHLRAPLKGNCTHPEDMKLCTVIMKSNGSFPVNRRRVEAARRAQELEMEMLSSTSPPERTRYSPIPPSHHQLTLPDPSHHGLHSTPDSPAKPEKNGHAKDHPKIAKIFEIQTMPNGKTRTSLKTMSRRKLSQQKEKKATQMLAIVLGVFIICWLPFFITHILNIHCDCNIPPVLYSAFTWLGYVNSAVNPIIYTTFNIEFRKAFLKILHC
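PathHunter D2 cells, attached overnight at 37 deg C, received compound in DMSO plus dopamine at EC20 (50 nM final) for 90 min at 37 deg C. Beta-arrestin recruitment was read as luminescence after 1 h with detection reagent at ambient temperature.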
D2 ag-1: D2 dopamine receptor (human) agonism; HEK293 T-REx D2 cells, calcium flux agonist mode; hit rate 0.53% among 340,000; AID 485358; activation, % at 2 µM;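 active = activation over 3 SD above normal in the single-dose calcium agonist read, cut at about 30% in these data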; also: 0% is about no effect
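Calcium-flux readout, 1 cycle/sec over 180 s following compound pin transfer, in inducible HEK293 Trex D2 cells (force-coupled); dopamine controls included. Positive calcium responses during this window marked compounds as potential agonists.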
D2 antagonist: antagonists of human D2 dopamine receptor; P14416; HEK293 TREx D2 cells, calcium flux, dopamine EC80; inhibition, % at 10 µM; hit rate 2% among 340,000; AID 485344; in the data active = inhibition above about 30%; inactive = below that, where a call was filed; also: 0% is about no effect
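Tetracycline-induced HEK293 TREx cells expressing D2 receptor forced-coupled to calcium signalling, loaded with no-wash calcium dye. Compounds added and calcium flux read 180 s, then dopamine added at EC80 and read a further 180 s.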
D2 ag-2: human D2 receptor agonism in beta-arrestin assay; activation, % (no concentration beside the values); P14416; DiscoveRx PathHunter D2 beta-arrestin, luminescence, 90 min; 100% = 57 uM dopamine signal; hit rate 0.084% among 360,000; in the data active = activation above about 40%; inconclusive = between about 15% and that limit
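DiscoveRx PathHunter D2 beta-arrestin cells (2,100/well) attached overnight, then compound-stimulated 90 min at 37 C in HBSS/10 mM HEPES/0.1% Tween-20 buffer; beta-galactosidase complementation read by luminescence after 1 h at ambient temperature. Dopamine 57 uM final (EC100) as control.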
D2 PAM-2: positively modulates the human D2 dopamine receptor allosterically; hit rate 0.34% among 340,000; potentiation, % at 10 µM; P14416; AID 485347; HEK293 T-REx D2, calcium flux, EC20 dopamine potentiation;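 active = potentiation over 3 SD above the plate norm, cut at about 30% in these data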; also: 0% is about no effect
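Potentiation of an EC20 dopamine calcium response measured kinetically over 180 s, after a preceding 180 s compound-only read flagging agonists. Cells: inducible Hek293 Trex D2 line, 4000/well, cultured overnight at 30 C before dye loading.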
Active calls of the source: *.

CC(C)c1ccccc1OCC(=O)N(C)CC(=O)Nc1ccc(F)cc1 was read as D2 PAM-1 -46, D2 ag-1 0, D2 antagonist 56*, D2 ag-2 -3 and D2 PAM-2 -22.
`CCOC(=O)C1(CC2CC2)CCN(Cc2cn(C)c3ccccc23)CC1` gave D2 PAM-1 -11, D2 ag-1 -1, D2 antagonist 30*, D2 ag-2 -2 and D2 PAM-2 -13.
COc1ccccc1N1CCN(C(CNS(=O)(=O)c2cccs2)c2cccnc2)CC1 (configuration not stated) was read as D2 PAM-1 -16, D2 ag-1 6, D2 antagonist 7, D2 ag-2 -3 and D2 PAM-2 -9.
Screening Cc1ccc2cccc(NC(=S)NC(=O)c3ccccc3)c2n1 returned D2 PAM-1 -13, D2 ag-1 0, D2 antagonist 4, D2 ag-2 -3 and D2 PAM-2 33*.
Screening CN(C)CCCCOc1ccccc1F returned D2 PAM-1 -13, D2 ag-1 0, D2 antagonist -1, D2 ag-2 -2 and D2 PAM-2 -6.
`COCCNCCCCOc1ccccc1-c1ccccc1` gave D2 PAM-1 -36, D2 ag-1 1, D2 antagonist 92*, D2 ag-2 -5 and D2 PAM-2 -34.
`CCN(CC)CCNC(=O)C1c2cc(OC)c(OC)cc2C(=O)N(C)C1c1cccs1` (configuration not stated) gave D2 PAM-1 -30, D2 ag-1 -1, D2 antagonist 35* and D2 ag-2 -4.
`COc1ccc(C(CNC(=O)c2oc3ccc(Cl)cc3c2C)N2CCCCC2)cc1` (configuration not stated) gave D2 PAM-1 -17, D2 ag-1 -1, D2 antagonist -21, D2 ag-2 -4 and D2 PAM-2 -14.
`COc1cccc(C(=O)Nc2ccc(Cl)c(-c3nc4ccccc4[nH]3)c2)c1` gave D2 ag-1 -2 and D2 PAM-2 2.
For O=C(CCN1CCN(c2ccccc2)CC1)c1ccc(Br)cc1 the results were D2 PAM-1 -16, D2 ag-1 21, D2 antagonist -18, D2 ag-2 4 and D2 PAM-2 -27.
For COc1ccc(O)c(N)c1 the results were D2 ag-1 1, D2 antagonist -19 and D2 PAM-2 43*.
`COc1ccc([N+](=O)[O-])cc1NC(=O)CC(c1ccccc1)c1ccccc1` gave D2 PAM-1 0 and D2 ag-2 -3.
Screening COc1ccc(NC(=O)CN(C)C(=O)c2cc(S(=O)(=O)N(C)C)ccc2N2CCCC2)cc1 returned D2 PAM-1 3, D2 ag-1 1, D2 antagonist 38*, D2 ag-2 0 and D2 PAM-2 8.
Screening NC(=O)C1CCN(C(=O)COc2ccc3c4c(c(=O)oc3c2)CCCC4)CC1 returned D2 PAM-1 -26, D2 ag-1 2, D2 antagonist 31*, D2 ag-2 -6 and D2 PAM-2 8.
Screening CC(C)N(C(=O)/C=C/c1cccc([N+](=O)[O-])c1)C(C)C returned D2 PAM-1 -9, D2 ag-1 1, D2 antagonist 24, D2 ag-2 -1 and D2 PAM-2 19.
Screening CCOCCn1c(C)c(C(=O)OCC)c2cc(O)c3ccccc3c21 returned D2 PAM-1 inconclusive, D2 ag-1 1, D2 antagonist 20, D2 ag-2 -14 and D2 PAM-2 -6.
`COc1ccc(S(=O)(=O)N2CCC3(CC2)CC(=O)c2ccccc2O3)cc1OC` gave D2 PAM-1 -4, D2 ag-1 0, D2 antagonist 45*, D2 ag-2 9 and D2 PAM-2 -11.
`C/C(N)=C(/C#N)C(=O)COC(=O)c1cc(-c2ccc(Br)cc2)nc2ccccc12` gave D2 PAM-1 -1, D2 ag-1 2, D2 antagonist 47*, D2 ag-2 7 and D2 PAM-2 -12.
For Cc1ccc(C(=O)O/N=C(\N)c2ccc(Br)cc2)cc1C the results were D2 PAM-1 inconclusive, D2 ag-1 -2, D2 antagonist -8, D2 ag-2 10 and D2 PAM-2 -10.
Screening CC(NC(=O)c1ccccc1F)c1nnc(SCC(=O)Nc2nccs2)n1C (configuration not stated) returned D2 PAM-1 -3, D2 ag-1 1, D2 antagonist -3, D2 ag-2 4 and D2 PAM-2 41*.
Screening OC[C@H]1O[C@@H](c2nc3ccc(-c4nc(-c5cccs5)no4)cc3[nH]2)C[C@@H]1O returned D2 PAM-1 -5 and D2 ag-2 -4.
Screening C/C(=N/NC(=O)CN(c1ccccc1)S(=O)(=O)c1ccccc1)c1ccccc1O returned D2 PAM-1 -78, D2 ag-1 1, D2 antagonist 52*, D2 ag-2 1 and D2 PAM-2 -17.
Cc1nc(NCc2ccco2)[nH]c(=O)c1CCC(C)C was read as D2 PAM-1 11, D2 ag-1 3, D2 antagonist 30* and D2 ag-2 12.
For CN(C)CCCNS(=O)(=O)c1cc(Cl)ccc1Cl the results were D2 PAM-1 -10, D2 ag-1 -1, D2 antagonist 38*, D2 ag-2 -2 and D2 PAM-2 -3.
`COCC(C)NC(=O)CCS(=O)(=O)c1nc(-c2ccc(OC)cc2)cc(C(F)(F)F)n1` (configuration not stated) gave D2 PAM-1 -29, D2 ag-1 -1, D2 antagonist -9, D2 ag-2 -2 and D2 PAM-2 39*.
For OC(COCCOc1ccc(Br)cc1)CN1CCN(Cc2ccccc2)CC1 (configuration not stated) the results were D2 PAM-1 -36, D2 ag-1 2, D2 antagonist 30, D2 ag-2 0 and D2 PAM-2 -11.
Screening CCN(C(=O)N(CC)c1ccccc1)c1ccccc1 returned D2 PAM-1 0, D2 ag-1 -1, D2 antagonist 43*, D2 ag-2 5 and D2 PAM-2 -10.
`CCCNc1nc2c(c(=O)[nH]c(=O)n2C)n1CCC(C)C` gave D2 PAM-1 3, D2 ag-1 -1, D2 antagonist -2, D2 ag-2 -4 and D2 PAM-2 16.
Screening Cn1c(SCC(=O)Nc2ccc(N3CCOCC3)c(Cl)c2)nnc1-c1ccccc1 returned D2 PAM-1 -4 and D2 ag-2 1.
For Brc1ccccc1OCCCCN1CCCCC1 the results were D2 PAM-1 -5, D2 ag-1 2, D2 antagonist 76*, D2 ag-2 -5 and D2 PAM-2 -29.
